From PubChem BioAssay (Tox21)
Results filed as inconclusive are left out. Unmarked numbers belong to inactive results. Calls of active or inactive are those of the source. Calls follow the shape of the full dose curve.

Test: qHTS assay for small molecule agonists of the p53 signaling pathway - cell viability (AID 651633);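 also: p53RE-bla HCT reporter cells with a stable beta-lactamase p53 reporter; nearly all actives have a fitted effect of over 30% in size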
Conditions: p53RE-bla HCT-116 viability, ATP luminescence, 16 h; series mostly up to 83.3 µM; activity change, negative = cytotoxicity: at the top concentration
Outline: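 Viability counter-read: CellTiter-Glo luminescence (30 min, room temperature) in the same p53RE-bla plates. These plates had been exposed to compounds for 16 h at 37 C.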
% is scaled to controls: 0 for no effect and ±100 for the full control effect.

Compound | activity change, negative = cytotoxicity | Potency
COc1nc(C)nc(NC(=O)NS(=O)(=O)c2ccccc2OCCCl)n1 | 4.99% | 
CCCCNC(=S)NCCCC | -11.8% | 
CC(C)(C)c1cccc(O)c1 | 12.5% | 
O=C1CCC(C2CCCCC2)CC1 | 27.7% | 
COC(=O)c1ccc2cc(C(=O)OC)ccc2c1 | 24% [at 39.1 µM] | 
CCCc1c2oc(C(=O)O)cc(=O)c2cc2c(=O)cc(C(=O)O)n(CC)c12 | 9.41% | 
CC(CNC1CCCCC1)OC(=O)c1ccccc1 (stereo unspecified) | 20.1% [at 39.1 µM] | 
CC(C)OC(C)C | -21.1% [at 95.3 µM] | 
OCCN(CCO)c1ccccc1 | 12.7% | 
O=C(C(Cl)Cl)N1CCOC12CCCCC2 | 12.4% | 
CCCCCCCCCC#N | -10.1% | 
CCOC(=O)C(Br)c1ccccc1 (stereo unspecified) | 12.9% | 
C[C@@H](N)C(=O)O | 10.6% | 
O=C1N(c2ccccc2)c2ccccc2C1(Cc1ccncc1)Cc1ccncc1 | 32% | 
Cc1ccsc1C(=CCCN1CCC[C@@H](C(=O)O)C1)c1sccc1C | -14.8% | 
C=CCc1cc(OC)c(O)c(C(=O)NCCO)c1 | 11.2% | 
CCc1cc(Cl)c(OC)c(C(=O)NC[C@@H]2CCCN2CC)c1O |  | inactive
CCCCOc1cc(C(=O)NCCN(CC)CC)c2ccccc2n1 | 9.33% [at 39.1 µM] | 

Compound | activity change, negative = cytotoxicity | Potency
CCC(=O)O[C@]1(C(=O)SCF)[C@H](C)C[C@H]2[C@@H]3C[C@H](F)C4=CC(=O)C=C[C@]4(C)[C@@]3(F)[C@@H](O)C[C@@]21C | -23.5% [at 39.1 µM] | 
NNS(=O)(=O)c1ccc(Oc2ccc(S(=O)(=O)NN)cc2)cc1 | -25.2% | 
CN(CC1(C)CCCO1)S(=O)(=O)c1ccc(Cl)c(S(N)(=O)=O)c1 (stereo unspecified) | 15.7% | 
CCCCCOc1ccc(C2SC(=O)NC2=O)cc1OCC (stereo unspecified) | -19.6% | 
CCCCNCCCC | 12% | 
CC(C)c1ccccc1 | -10.6% [at 95.3 µM] | 
CC/C=C\CCOC(=O)C(C)C | 14.6% | 
CCC1(C)NC(=O)NC1=O (stereo unspecified) | 13.8% | 
Cc1cc(S(=O)(=O)O)c(N)cc1Cl | 16.6% [at 95.3 µM] | 
COc1cc(N)c(Cl)cc1C(=O)NC1CCN(Cc2ccccc2)CC1 | 17.5% [at 39.1 µM] | 
CCOC(=O)C1CC(=O)C(=C(O)C2CC2)C(=O)C1 (stereo unspecified) | 7.13% | 
O=S(=O)(O)C(F)(F)F | -5.94% | 
O=c1[nH]cnc2c1ncn2[C@@H]1O[C@H](CO)[C@@H](O)[C@H]1O | 15.5% | 
Cc1cc(NS(=O)(=O)c2ccc(N)cc2)nc(C)n1 | -3.9% | 
CC(C)CCCCCCc1ccc(OCCOCCO)cc1 | -27.2% [at 95.3 µM] | 
CC1(C)S[C@@H]2[C@H](NC(=O)C(C(=O)O)c3ccccc3)C(=O)N2[C@H]1C(=O)O (stereo partly specified) | -12.1% | 
CCCCCCCCOC(=O)CCCCCCCCC(=O)OCCCCCCCC | 1.66% | 
O=C1C=CC(=O)O1 | 11% [at 95.3 µM] | 
